# Of roughly 7,900 targets only a part is listed; those with a hit were picked by preference. About 0.6% of all pairs of compound and target were hits. Unmarked numbers belong to inactive results.
# Experiments:
# Assay in all cases: log2 fold change, soluble protein after heating vs DMSO (PISA); higher = thermal stabilisation; K562 cells, 10 uM, 30 min; active = over 0.2 and 3.5 SD of the protein, either way, in both replicates (recomputed)
# IRAK-1-4 Inhibitor I = compound: C1COCCN1CCN2C3=CC=CC=C3N=C2NC(=O)C4=CC(=CC=C4)[N+](=O)[O-] [IRAK-1-4 Inhibitor I]
# Outline: (§1)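 For each measurement, 10 μM compound was applied for 30 min to K562 cells at 2×10^6 cells/mL. Aliquots were heated for 3 min across 48°C-58°C, pooled, and extracted in PBS with 0.5% NP-40 at 4°C; the supernatant after 21,000xg for 90 min was soluble protein. This was quantified by TMTpro 16plex LC-MS/MS with channel sums equalised, and thermal stability was reported relative to control samples from duplicates, on a log2 fold-change scale.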
# ibrutinib = compound: C=CC(=O)N1CCC[C@@H](n2nc(-c3ccc(Oc4ccccc4)cc3)c3c(N)ncnc32)C1 [ibrutinib]
# Outline: as §1
# [1] = compound: CC(=O)c1cnc2ccc(-c3cc(Cl)c(O)c(Cl)c3)nc2c1N[C@H]1CC[C@H](CN(C)C)CC1
# Outline: as §1
# ralimetinib = compound: CC(C)(C)Cn1c(N)nc2ccc(-c3[nH]c(C(C)(C)C)nc3-c3ccc(F)cc3)nc21 [ralimetinib]
# Outline: as §1
# [2] = compound: CC(C)(O)CC(=O)NCCn1ccc2ncnc(Nc3ccc(Oc4cccc(C(F)(F)F)c4)c(Cl)c3)c21
# Outline: as §1
# [3] = compound: CC(C)C1=C2N=C(C=C(N2N=C1)NCC3=CC=CC=C3)NCCCCCCN
# Outline: as §1
# [4] = compound: CC(C)C[C@@H](C=O)NC(=O)[C@H](CC(C)C)NC(=O)[C@H](CC(C)C)NC(=O)OCc1ccccc1
# Outline: as §1
# pinometostat = compound: CC(C)N(C[C@H]1O[C@@H](n2cnc3c(N)ncnc32)[C@H](O)[C@@H]1O)[C@H]1C[C@@H](CCc2nc3cc(C(C)(C)C)ccc3[nH]2)C1 [pinometostat]
# Outline: as §1
# [5] = compound: CC1=C(C(CC(=O)N1)C2=CC=C(C=C2)C(F)(F)F)C(=O)NC3=C(C=C4C(=C3)C=NN4)F
# Outline: as §1
# [6] = compound: CC1=C(C2=C(C=C1)C(=O)C3=CC=CC=C3N2CCCN)C
# Outline: as §1
# UniProt Q9P2H3, sequence (Q9P2H3 whole entry, looked up): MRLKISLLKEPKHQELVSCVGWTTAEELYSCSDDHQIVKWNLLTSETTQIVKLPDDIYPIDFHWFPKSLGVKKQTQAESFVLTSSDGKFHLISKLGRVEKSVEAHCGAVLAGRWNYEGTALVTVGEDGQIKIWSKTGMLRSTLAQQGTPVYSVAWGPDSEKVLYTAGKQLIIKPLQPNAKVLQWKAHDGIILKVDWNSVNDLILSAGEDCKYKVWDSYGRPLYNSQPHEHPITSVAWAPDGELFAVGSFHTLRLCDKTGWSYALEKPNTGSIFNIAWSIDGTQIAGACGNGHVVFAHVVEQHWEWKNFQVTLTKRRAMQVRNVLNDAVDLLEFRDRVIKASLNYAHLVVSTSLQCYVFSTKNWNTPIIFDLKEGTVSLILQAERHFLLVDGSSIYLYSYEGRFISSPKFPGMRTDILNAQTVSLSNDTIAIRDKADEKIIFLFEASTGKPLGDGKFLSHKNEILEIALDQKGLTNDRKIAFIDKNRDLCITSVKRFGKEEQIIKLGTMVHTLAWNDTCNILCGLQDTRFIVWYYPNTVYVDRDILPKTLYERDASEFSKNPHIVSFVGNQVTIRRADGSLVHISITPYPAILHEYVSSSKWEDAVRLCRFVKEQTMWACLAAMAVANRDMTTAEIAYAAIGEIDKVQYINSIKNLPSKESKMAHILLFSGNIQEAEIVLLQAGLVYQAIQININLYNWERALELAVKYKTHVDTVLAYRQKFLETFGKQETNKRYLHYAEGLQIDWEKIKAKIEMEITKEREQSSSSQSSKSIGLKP
# UniProt P22830, sequence (P22830 whole entry, looked up): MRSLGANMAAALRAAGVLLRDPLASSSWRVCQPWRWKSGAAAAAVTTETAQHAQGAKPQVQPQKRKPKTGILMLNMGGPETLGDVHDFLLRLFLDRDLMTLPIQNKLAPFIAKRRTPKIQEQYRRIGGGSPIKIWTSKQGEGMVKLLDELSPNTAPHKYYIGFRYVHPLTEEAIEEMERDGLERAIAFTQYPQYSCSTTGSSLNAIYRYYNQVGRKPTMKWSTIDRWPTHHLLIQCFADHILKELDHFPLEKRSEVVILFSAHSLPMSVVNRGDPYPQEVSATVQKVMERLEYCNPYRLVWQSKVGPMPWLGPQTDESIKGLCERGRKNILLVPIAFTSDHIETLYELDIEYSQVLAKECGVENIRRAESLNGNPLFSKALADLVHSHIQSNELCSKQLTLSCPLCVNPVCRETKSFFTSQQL
# UniProt Q86VS8, sequence (Q86VS8 whole entry, looked up): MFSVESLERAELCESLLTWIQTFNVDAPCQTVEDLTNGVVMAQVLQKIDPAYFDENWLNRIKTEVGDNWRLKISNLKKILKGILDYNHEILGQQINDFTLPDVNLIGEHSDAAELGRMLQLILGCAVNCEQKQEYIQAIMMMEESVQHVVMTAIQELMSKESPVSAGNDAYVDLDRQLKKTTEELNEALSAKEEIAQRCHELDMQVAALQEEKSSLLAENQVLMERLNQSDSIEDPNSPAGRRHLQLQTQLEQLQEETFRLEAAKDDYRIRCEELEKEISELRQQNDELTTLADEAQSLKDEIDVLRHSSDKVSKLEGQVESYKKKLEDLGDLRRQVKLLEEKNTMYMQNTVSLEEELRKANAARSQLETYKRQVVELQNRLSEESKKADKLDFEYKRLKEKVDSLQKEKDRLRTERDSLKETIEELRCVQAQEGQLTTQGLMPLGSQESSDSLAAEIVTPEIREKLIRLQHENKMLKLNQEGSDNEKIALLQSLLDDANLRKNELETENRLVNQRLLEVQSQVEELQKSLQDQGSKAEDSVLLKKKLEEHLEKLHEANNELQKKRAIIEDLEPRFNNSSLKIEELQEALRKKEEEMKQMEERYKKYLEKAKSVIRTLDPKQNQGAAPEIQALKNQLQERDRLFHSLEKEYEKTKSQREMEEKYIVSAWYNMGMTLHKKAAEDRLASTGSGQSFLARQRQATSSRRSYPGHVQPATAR
# UniProt Q9Y5Q8, sequence (Q9Y5Q8 whole entry, looked up): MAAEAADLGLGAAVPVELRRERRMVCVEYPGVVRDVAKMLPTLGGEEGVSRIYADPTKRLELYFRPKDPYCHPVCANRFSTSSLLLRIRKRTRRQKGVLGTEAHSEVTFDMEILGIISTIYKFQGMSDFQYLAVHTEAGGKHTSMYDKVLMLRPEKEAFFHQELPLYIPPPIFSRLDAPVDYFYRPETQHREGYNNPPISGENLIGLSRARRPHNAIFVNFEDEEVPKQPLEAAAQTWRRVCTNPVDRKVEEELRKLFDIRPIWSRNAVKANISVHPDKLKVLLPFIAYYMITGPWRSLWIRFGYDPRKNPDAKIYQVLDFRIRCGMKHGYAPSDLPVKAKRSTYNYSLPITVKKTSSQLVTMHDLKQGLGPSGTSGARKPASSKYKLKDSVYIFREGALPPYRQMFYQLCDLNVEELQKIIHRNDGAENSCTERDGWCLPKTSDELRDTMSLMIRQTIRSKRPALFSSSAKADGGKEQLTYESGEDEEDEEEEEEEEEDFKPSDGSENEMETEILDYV
# UniProt O15347, sequence (O15347 whole entry, looked up): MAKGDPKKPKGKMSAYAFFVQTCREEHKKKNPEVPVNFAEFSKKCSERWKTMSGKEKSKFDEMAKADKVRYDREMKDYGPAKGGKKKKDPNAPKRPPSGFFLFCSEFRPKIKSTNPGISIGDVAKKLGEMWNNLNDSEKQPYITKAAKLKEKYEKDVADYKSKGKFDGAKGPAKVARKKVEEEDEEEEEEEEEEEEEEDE
# UniProt P46976, sequence (P46976 whole entry, looked up): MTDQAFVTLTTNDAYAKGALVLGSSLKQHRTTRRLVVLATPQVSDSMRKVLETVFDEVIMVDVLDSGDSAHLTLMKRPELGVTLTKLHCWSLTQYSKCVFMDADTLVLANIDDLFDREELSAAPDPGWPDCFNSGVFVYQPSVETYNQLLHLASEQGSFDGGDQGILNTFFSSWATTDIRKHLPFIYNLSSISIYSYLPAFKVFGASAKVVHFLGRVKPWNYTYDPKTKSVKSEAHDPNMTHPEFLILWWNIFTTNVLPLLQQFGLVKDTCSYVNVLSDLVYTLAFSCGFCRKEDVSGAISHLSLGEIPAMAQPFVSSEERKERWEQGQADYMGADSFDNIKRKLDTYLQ
# UniProt Q7Z4H3, sequence (Q7Z4H3 whole entry, looked up): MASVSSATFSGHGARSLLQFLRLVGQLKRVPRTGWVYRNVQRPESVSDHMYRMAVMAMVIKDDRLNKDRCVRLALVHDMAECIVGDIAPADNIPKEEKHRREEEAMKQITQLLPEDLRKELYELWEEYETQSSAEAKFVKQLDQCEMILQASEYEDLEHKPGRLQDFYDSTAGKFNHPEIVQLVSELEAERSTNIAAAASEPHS
# UniProt P05114, sequence (P05114 whole entry, looked up): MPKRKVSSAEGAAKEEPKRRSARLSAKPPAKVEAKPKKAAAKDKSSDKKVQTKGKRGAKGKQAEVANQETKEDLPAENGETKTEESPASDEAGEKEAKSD
# UniProt P05362, sequence (P05362 whole entry, looked up): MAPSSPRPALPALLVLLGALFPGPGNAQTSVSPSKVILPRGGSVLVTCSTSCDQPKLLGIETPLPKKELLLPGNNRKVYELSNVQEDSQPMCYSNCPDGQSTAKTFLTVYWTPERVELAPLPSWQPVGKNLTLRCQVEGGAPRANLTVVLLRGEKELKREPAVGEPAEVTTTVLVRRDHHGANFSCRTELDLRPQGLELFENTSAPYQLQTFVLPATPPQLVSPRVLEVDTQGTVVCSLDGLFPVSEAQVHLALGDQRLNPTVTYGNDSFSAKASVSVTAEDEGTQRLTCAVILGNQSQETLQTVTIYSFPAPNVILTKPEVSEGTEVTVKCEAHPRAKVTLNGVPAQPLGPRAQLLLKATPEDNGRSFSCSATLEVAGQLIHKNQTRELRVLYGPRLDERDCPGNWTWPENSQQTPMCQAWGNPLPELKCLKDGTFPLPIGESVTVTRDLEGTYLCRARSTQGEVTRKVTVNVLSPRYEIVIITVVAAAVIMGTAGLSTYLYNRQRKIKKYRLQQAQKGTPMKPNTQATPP
# UniProt Q9BYC5, sequence (Q9BYC5 whole entry, looked up): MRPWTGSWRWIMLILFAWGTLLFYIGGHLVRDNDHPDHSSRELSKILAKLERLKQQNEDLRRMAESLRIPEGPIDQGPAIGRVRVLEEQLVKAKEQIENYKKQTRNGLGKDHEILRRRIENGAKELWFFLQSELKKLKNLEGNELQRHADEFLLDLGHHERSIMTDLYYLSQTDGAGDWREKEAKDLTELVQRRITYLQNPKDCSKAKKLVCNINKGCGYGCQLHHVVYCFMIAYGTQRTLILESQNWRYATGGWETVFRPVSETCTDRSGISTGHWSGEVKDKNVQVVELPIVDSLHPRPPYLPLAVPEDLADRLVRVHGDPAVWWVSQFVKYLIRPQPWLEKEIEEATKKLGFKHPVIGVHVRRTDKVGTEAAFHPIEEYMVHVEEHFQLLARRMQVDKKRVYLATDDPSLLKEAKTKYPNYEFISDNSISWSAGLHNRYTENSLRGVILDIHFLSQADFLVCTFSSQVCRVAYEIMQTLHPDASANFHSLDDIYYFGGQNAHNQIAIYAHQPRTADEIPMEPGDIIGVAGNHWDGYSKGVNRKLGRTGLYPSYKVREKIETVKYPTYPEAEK
# UniProt P15976, sequence (P15976 whole entry, looked up): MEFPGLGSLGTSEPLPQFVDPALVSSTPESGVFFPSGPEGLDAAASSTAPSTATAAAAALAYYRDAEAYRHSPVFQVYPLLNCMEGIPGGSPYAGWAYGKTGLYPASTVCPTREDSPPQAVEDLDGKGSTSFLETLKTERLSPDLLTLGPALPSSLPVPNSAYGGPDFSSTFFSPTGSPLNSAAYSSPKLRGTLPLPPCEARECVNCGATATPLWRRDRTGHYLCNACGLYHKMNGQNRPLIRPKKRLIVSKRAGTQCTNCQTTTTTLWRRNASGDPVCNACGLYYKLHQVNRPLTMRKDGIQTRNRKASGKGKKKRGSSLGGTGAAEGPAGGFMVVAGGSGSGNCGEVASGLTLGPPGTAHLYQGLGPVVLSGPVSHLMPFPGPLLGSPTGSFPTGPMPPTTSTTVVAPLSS
# UniProt P0C0S5, sequence (P0C0S5 whole entry, looked up): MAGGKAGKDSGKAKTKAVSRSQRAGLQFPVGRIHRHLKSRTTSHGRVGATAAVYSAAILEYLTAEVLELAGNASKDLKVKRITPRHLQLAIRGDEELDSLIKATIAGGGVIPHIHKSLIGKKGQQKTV
Target,log2 fold change (IRAK-1-4 Inhibitor I),log2 fold change (ibrutinib),log2 fold change [1],log2 fold change (ralimetinib),log2 fold change [2],log2 fold change [3],log2 fold change [4],log2 fold change (pinometostat),log2 fold change [5],log2 fold change [6]
H2AZ1 (UniProt P0C0S5),-0.115,0.087,-0.125,0.247,0.031,-0.022,0.244,0.268,0.022,1.74 (active)
IFT80 isoform 3 (UniProt Q9P2H3),0.03,0.099,-0.073,-0.02,-0.118,-0.113,0.072,0.049,-0.085,0.073
HBA1 (UniProt P69905),0.002,0.007,-0.03,-0.037,-0.035,0.094,-0.056,0.025,-0.019,0.127
ICAM1 (UniProt P05362),0.056,0.042,-0.039,-0.02,0.002,0.157,-0.001,-0.009,-0.028,0.045
GLA (UniProt P06280),0.034,0.026,-0.031,-0.05,-0.052,-0.199,0.015,0.02,0.052,-0.051
GALNT4 (UniProt Q8N4A0),0.038,0.011,-0.061,-0.003,-0.41 (active),-0.041,-0.002,0.014,-0.004,0.072
GDE1 (UniProt Q9NZC3),-0.052,0.031,-0.009,0.02,-0.033,0.067,0.049,0.054,0.106,0.266
HNRNPF (UniProt P52597),-0.143,-0.023,-0.1,0.098,-0.086,-0.279 (active),0.069,0.018,0.05,-0.087
HMGB3 (UniProt O15347),0.071,0.038,0.083,0.163,-0.007,0.068,0.001,-0.019,-0.003,0.016
GABPA (UniProt Q06546),-0.004,-0.014,-0.054,0.001,-0.107,-0.243,-0.013,-0.007,-0.043,-0.175
FNTA (UniProt P49354),0.052,0.107,0.081,-0.05,-0.023,0.016,-0.031,-0.018,-0.023,-0.074
HAT1 (UniProt O14929),0.027,-0.009,-0.109,-0.003,-0.027,0.006,-0.022,-0.048,-0.013,-0.03
FECH isoform 2 (UniProt P22830),0.408,0.082,0.129,0.159,0.426,-0.691 (active),-0.144,-0.098,-0.457,0.514
GPX4 (UniProt P36969),-0.026,0.065,-0.005,0.01,0.003,0.099,-0.462 (active),-0.078,0.002,0.02
GYG1 (UniProt P46976),-0.055,0.025,-0.29,0.176,0.029,-0.114,0.064,0.125,0.03,0.035
HDDC2 (UniProt Q7Z4H3),0.04,0,0.052,0.085,0.003,0.074,0,-0.076,-0.006,-0.007
GNB2 (UniProt P62879),-0.021,0.003,-0.013,0.016,0.013,0.022,-0.025,0.016,-0.034,0.076
GPAT4 (UniProt Q86UL3),-0.144,-0.081,0.044,-0.058,-0.09,0.145,0.007,-0.029,-0.015,0.047
IFITM3 (UniProt Q01628),-0.067,-0.02,-0.241,0.031,0.108,-0.082,0.008,-0.181,-0.207,0.163
HOOK3 (UniProt Q86VS8),0.003,-0.057,-0.018,0.033,-0.109,-0.138,0.056,0.024,0.008,0.02
HMGN1 (UniProt P05114),-0.006,0.049,0.064,0.032,0.166,0.148,0.042,-0.022,0.014,0.294 (active)
GIGYF2 (UniProt Q6Y7W6),-0.01,-0.039,-0.316 (active),-0.041,-0.124,-0.115,0.01,0.082,0.005,0.021
HBQ1 (UniProt P09105),0.003,0.016,0.01,-0.034,-0.078,0.095,-0.102,0.004,0.027,0.147
GATA1 (UniProt P15976),0.038,0.015,0.051,0.041,0.027,0.047,0.088,0.027,0.081,-0.368 (active)
HLTF (UniProt Q14527),-0.026,-0.028,-0.134,-0.016,-0.022,0.332 (active),0.109,-0.024,-0.049,0.176
GTF3C5 isoform 3 (UniProt Q9Y5Q8),-0.028,0.046,0.047,0.01,-0.025,-0.293,0.083,0.109,0.147,-0.171
FUT8 (UniProt Q9BYC5),-0.02,0.064,-0.098,-0.087,0.019,-0.133,0.053,0.065,0.105,0.077
HEATR5B (UniProt Q9P2D3),-0.002,0.017,0.014,0.04,-0.021,-0.063,0.023,0.008,0.022,0.01
FASTKD1 (UniProt Q53R41),0.016,-0.186,-0.043,0.013,-0.316,-0.047,0.116,0.038,-0.345,0.2
HSPA8 (UniProt E9PK54),-0.051,-0.012,0.015,-0.161,0.058,0.141,0.074,0.001,0.017,-0.262

# — the supplement of paper PMC10849652
